“And” between values parts separate entries of the source, which are not always exact repeats. Identical values can stand only once. Records with an inconclusive call do not appear. Some compounds were tested as several samples or in several runs, with calls that do not always agree. The source made the active and inactive calls. Unless noted, calls follow the shape of the dose curve; as a rule, active = well fitted curve in the direction sought with a large enough effect; inconclusive = small, poorly fitted or top-dose-only effect, or another doubt; inactive = no such curve, though single readings can be large; an effect the other way counts as inactive or inconclusive.
Key:
[1] = biological target: Beta-2 adrenergic receptor (Homo sapiens) (UniProt P07550); assay: qHTS validation assay of beta-arrestin-biased ligands of beta2-adrenergic receptor (AID 485366); also: 0% is about no effect
Outline: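 Tango cells (recombinant beta2-AR with recombinant beta-arrestin; recruitment releases tTA driving luciferase) were treated with compounds titrated up to 46 microM for 18 hr at 37 degrees C. Luminescence gave %Activity, and concentration-response curves were curve-classified.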

[2] = biological target: ATP-dependent 6-phosphofructokinase (Trypanosoma brucei brucei) (UniProt O15648); assay: qHTS Validation Assay to Find Inhibitors of T. brucei phosphofructokinase (AID 485368); also: potency is read from the fitted curve at half-maximal effect
Outline: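 Compounds (up to 57 uM, titration series) were pinned into substrate buffer, then 1.25 nM PFK added; after 45 min at room temperature, ADP product was quantified by ADP-Glo luminescence and concentration-response curves fitted.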

[3] = Quantitative high throughput screen for delayed death inhibitors of the malarial parasite plastid, 96 hour incubation (AID 488745); also: nearly all actives have a fitted effect of over 70% in size; also: potency is read from the fitted curve at half-maximal effect
Outline: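 Luciferase-expressing P. falciparum in erythrocytes (2% hematocrit, 0.1% parasitemia) incubated with compound for 96 h at 37 C, 5% CO2, in RPMI 1640 with 0.5% Albumax. Growth inhibition read as decreased luminescence.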

[4] = Quantitative high throughput screen for delayed death inhibitors of the malarial parasite plastid, 48 hour incubation (AID 488752); also: nearly all actives have a fitted effect of over 65% in size; also: potency is read from the fitted curve at half-maximal effect
Outline: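 Erythrocytes infected with firefly luciferase-expressing P. falciparum (2% hematocrit, 0.1% parasitemia) cultured with compound for 48 h at 37 C, 5% CO2, in RPMI 1640/0.5% Albumax. Growth inhibition read as loss of luminescence.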

[5] = biological target: Thioredoxin reductase 1, cytoplasmic (Rattus norvegicus) (UniProt O89049); assay: qHTS Assay for Substrates of Mammalian Selenoprotein Thioredoxin Reductase 1 (TrxR1) (AID 488772);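 also: NADPH fluorescence in the first read after selenite addition and not the 8 min delta; series mostly up to about 57 µM; 0% is about no effect; a drop in NADPH fluorescence below the no-compound background marks a TrxR1 substrate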
Outline: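 Quantitative HTS in Tris-HCl buffer at pH 7.5 with EDTA and Tween-20, using rat TrxR1, 400 uM NADPH and 400 uM selenite (final). A fall in initial NADPH fluorescence relative to background marked substrate behaviour.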

[6] = biological target: Thioredoxin reductase 1, cytoplasmic (Rattus norvegicus) (UniProt O89049); assay: qHTS Assay for Inhibitors of Mammalian Selenoprotein Thioredoxin Reductase 1 (TrxR1) (AID 488773); conditions: Potency: inhibition; also: nearly all actives have a fitted effect of over 40% in size; also: potency is read from the fitted curve at half-maximal effect
Outline: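 Steps: enzyme (90 nM) plus NADPH (400 uM final), 5 min at ~22 deg C; compound added, 15 min; selenite (400 uM final) added; fluorescence followed for 8 min. Concentration-response curves derived from the normalized delta values.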

[7] = biological target: M-phase phosphoprotein 8 (Homo sapiens) (UniProt Q99549); assay: qHTS Validation Assay for Inhibitors for MPP8 Chromodomain Interactions with Methylated Histone Tails (AID 488949); also: nearly all actives have a fitted effect of over 55% in size; also: potency is read from the fitted curve at half-maximal effect
Outline: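 50 nM MPP8 + 50 nM b-H3K9me3 peptide, PBS pH 7.4/0.01% Tween-20, 30 min RT; + cpd 30 min RT; + AlphaScreen donor/Ni-chelate acceptor beads 10 ug/mL final, 30 min dark; luminescence read.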

[8] = biological target: Chromobox protein homolog 1 (Homo sapiens) (UniProt P83916); assay: qHTS Validation Assay for Inhibitors of HP1-beta Chromodomain Interactions with Methylated Histone Tails (AID 488953); also: nearly all actives have a fitted effect of over 50% in size; also: potency is read from the fitted curve at half-maximal effect
Outline: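 HP1-beta (50 nM) preformed 30 min with biotinylated H3(1-18)K9me3 peptide (50 nM) in PBS pH 7.4, 0.01% Tween-20. Compounds added for 30 min at room temperature. Complex disruption read by AlphaScreen with streptavidin donor/nickel chelate acceptor beads (10 ug/mL each).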

[9] = biological target: Methanococcus maripaludis chaperonin (MmCpn) (UniProt Q6LX38); assay: High-Throughput Screening for Modulators of Cytosolic Chaperonin Activity: MmCpn Primary Screen (AID 488978);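 also: 50 nM MmCpn enzyme hydrolysing 30 µM ATP at 37 °C; 0% is about no effect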
Outline: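 Steps: chaperonin 50 nM final; add compound, 5 min RT; start with ATP, 30 uM final; hold 10 min at 37C; add ADP Transcreener HTRF reagent, 5 min; read ex 320, em 590 and 665 nm.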

[10] = biological target: Transient receptor potential cation channel subfamily V member 1 (Homo sapiens) (UniProt Q8NER1); assay: HTS Assay for Compounds that Act as Enhancers of the Vanilloid Receptor 1 (AID 488979); also: 0% is about no effect
Outline: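 Calcium influx kinetics via Fluo-8 (480/520 nm) in TRPV1-expressing cells, 2000/well cultured overnight at 35.5C. Compound-alone read 3 min (agonist phase), followed by EC20 capsaicin challenge for 2 min (enhancer phase).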

[11] = biological target: Thyrotropin receptor (Homo sapiens) (UniProt P16473); assay: qHTS Assay for Antagonists of the Thyroid Stimulating Hormone Receptor (AID 488980); also: series mostly up to about 58 µM; 0% is about no effect
Outline: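 Readout is cAMP by HTRF competition between cellular cAMP and cAMP-d2 for a cryptate-labelled antibody. Antagonism was assessed in TSHR-transfected HEK293 cells stimulated with 4 nM TSH (EC80, final) in the presence of RO 20-1724.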

[12] = biological target: D(1A) dopamine receptor (Homo sapiens) (UniProt P21728); assay: HTS Assay for Allosteric Agonists of the Human D1 Dopamine Receptor: Primary Screen for Agonists (AID 488981); also: potency is read from the fitted curve at half-maximal effect; as to activation: 0% is about no effect
Outline: (§1)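 Calcium flux in an inducible, force-coupled HEK293 Trex D1 line (overnight at 30 C): agonist mode is the 180 s kinetic read after compound; potentiator mode is the following 180 s read after dopamine at EC20.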

[13] = biological target: D(1A) dopamine receptor (Homo sapiens) (UniProt P21728); assay: HTS Assay for Allosteric Agonists of the Human D1 Dopamine Receptor: Primary Screen for Potentiators (AID 488982); also: potency is read from the fitted curve at half-maximal effect
Outline: as §1

[14] = Validation screen for small molecules that induce genotoxicity in human embryonic kidney (HEK293T) cells expressing luciferase-tagged ELG1 (AID 493106); also: 0% is about no effect
Outline: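 HEK293T cells expressing luciferase-tagged ELG1, 2,000 cells/well, exposed to compound 16 hr at 37 °C, 5% CO2. Luciferase read after ONE-Glo, 30 min at room temperature; increased signal indicates genetic stress.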

[15] = biological target: ATPase family AAA domain-containing protein 5 (Homo sapiens) (UniProt Q96QE3); assay: Validation screen for small molecules that inhibit ELG1-dependent DNA repair in human embryonic kidney (HEK293T) cells expressing luciferase-tagged ELG1 (AID 493107); also: nearly all actives have a fitted effect of over 70% in size; also: potency is read from the fitted curve at half-maximal effect
Outline: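 HEK293T cells expressing luciferase-tagged ELG1, 2,000 per well, treated with 5-fluorouridine plus compound for 16 h at 37 C. ONE-Glo luminescence after 30 min at room temperature reports ELG1 reporter level.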

[16] = biological target: Thyrotropin-releasing hormone receptor (Homo sapiens) (UniProt P34981); assay: qHTS for Small Molecule Agonists and Allosteric Enhancers of Human TRH Receptor: Validation Screen for Agonists (AID 493127;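 active = calcium activation more than 3 SD above the typical response in the agonist read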; also: 0% is about no effect); conditions: TRH receptor agonist cell assay; at 2 µM; stronger effect = higher value
Outline: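 TRHR cells loaded with fluo-8 calcium dye; FDSS kinetic fluorescence (Ex 480/Em 530) read at 1 s/cycle after 23 nL compound addition. Agonist-mode calcium response recorded before the 10 nM TRH (EC20) addition.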

[17] = biological target: D(1A) dopamine receptor (Homo sapiens) (UniProt P21728); assay: HTS Assay for Allosteric Agonists of the Human D1 Dopamine Receptor: Primary Screen for Antagonists (AID 488983);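 also: calcium flux response to an EC80 dopamine challenge measured with no-wash dye; % is scaled to controls: 0 for no effect and ±100 for the full control effect; nearly all actives have a fitted effect of over 65% in size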
Outline: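 Tetracycline-induced HEK293 T-REx D1 line, force-coupled to calcium flux, read with no-wash calcium dye. Compound added after 10 s baseline, read 180 s for agonism, then EC80 dopamine added and read a further 180 s.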

[18] = biological target: Flap endonuclease 1 (Homo sapiens) (UniProt P39748); assay: qHTS Validation Assay for the Inhibitors of Human Flap endonuclease 1 (FEN1) (AID 488816); also: potency is read from the fitted curve at half-maximal effect
Outline: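 Readings taken at 0 and 15 min after starting the reaction with 50 nM (final) substrate supplied the signal. Compounds had first sat with 10 nM FEN1 reagent for 15 min at room temperature. Values come from Hill-equation concentration-response fits.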

D(1A) dopamine receptor (Homo sapiens), sequence (P21728 whole entry, looked up): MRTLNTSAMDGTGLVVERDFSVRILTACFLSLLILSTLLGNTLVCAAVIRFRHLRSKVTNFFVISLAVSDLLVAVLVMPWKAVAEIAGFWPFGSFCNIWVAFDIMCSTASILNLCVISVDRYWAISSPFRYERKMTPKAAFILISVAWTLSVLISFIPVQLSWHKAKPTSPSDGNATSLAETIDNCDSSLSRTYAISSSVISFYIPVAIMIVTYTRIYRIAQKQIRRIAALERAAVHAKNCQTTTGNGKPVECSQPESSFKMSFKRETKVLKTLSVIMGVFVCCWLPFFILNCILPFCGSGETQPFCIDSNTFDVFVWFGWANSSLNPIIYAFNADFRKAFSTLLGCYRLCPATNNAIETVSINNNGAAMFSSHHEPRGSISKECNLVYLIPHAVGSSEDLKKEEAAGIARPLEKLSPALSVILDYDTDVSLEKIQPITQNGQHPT
Thyrotropin-releasing hormone receptor (Homo sapiens), sequence (P34981 whole entry, looked up): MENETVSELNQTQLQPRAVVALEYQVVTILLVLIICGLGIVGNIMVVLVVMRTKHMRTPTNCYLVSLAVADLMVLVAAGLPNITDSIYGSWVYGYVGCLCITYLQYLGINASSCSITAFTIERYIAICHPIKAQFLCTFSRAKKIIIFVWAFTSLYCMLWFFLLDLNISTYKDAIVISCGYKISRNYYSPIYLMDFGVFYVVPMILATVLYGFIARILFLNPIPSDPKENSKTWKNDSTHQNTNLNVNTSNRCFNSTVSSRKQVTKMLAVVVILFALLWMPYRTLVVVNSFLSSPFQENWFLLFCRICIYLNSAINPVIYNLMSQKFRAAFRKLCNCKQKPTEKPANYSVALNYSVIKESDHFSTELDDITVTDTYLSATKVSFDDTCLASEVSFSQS
Beta-2 adrenergic receptor (Homo sapiens), sequence (P07550 whole entry, looked up): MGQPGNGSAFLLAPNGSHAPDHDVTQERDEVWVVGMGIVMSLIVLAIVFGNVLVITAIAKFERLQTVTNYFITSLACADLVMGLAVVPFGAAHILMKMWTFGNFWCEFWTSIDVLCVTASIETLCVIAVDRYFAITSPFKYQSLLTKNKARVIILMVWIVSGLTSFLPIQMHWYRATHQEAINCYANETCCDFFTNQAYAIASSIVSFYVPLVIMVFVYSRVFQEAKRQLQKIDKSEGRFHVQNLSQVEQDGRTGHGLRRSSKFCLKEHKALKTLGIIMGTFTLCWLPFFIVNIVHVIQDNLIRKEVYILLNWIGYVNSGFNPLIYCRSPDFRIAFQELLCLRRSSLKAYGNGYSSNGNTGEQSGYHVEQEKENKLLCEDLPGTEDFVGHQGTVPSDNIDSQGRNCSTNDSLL
Flap endonuclease 1 (Homo sapiens), sequence (P39748 whole entry, looked up): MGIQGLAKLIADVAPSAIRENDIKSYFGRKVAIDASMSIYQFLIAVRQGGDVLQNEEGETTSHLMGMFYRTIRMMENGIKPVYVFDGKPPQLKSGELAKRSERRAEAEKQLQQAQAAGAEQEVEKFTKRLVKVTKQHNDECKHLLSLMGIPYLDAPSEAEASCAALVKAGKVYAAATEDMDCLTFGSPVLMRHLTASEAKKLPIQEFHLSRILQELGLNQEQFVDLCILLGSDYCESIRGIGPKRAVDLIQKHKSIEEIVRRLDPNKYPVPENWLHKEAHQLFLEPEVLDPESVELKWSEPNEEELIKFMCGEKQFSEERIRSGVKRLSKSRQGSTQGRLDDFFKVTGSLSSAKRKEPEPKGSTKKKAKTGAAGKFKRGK
M-phase phosphoprotein 8 (Homo sapiens), sequence (Q99549 whole entry, looked up): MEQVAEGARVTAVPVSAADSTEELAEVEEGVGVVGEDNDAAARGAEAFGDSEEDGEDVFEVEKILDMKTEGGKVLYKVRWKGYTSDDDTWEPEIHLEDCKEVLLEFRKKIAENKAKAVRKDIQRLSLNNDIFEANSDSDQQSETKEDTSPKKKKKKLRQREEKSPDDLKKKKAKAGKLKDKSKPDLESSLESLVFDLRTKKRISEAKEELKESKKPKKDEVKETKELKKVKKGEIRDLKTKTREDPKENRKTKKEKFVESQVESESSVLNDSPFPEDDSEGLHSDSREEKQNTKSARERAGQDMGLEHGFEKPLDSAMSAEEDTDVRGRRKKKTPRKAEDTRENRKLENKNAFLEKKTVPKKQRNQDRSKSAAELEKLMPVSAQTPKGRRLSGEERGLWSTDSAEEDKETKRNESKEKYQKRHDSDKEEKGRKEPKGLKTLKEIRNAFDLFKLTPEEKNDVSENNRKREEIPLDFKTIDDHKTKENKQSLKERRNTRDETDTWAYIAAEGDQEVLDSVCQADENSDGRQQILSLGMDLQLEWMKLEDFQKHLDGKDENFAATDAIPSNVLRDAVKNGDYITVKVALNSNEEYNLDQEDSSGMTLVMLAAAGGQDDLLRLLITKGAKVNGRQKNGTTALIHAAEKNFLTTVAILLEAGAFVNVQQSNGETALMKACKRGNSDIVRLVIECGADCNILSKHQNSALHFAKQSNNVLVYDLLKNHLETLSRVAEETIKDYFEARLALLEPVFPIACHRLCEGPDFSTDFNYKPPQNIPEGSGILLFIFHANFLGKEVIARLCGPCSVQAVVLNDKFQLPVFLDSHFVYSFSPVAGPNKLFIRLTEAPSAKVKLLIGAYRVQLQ
Methanococcus maripaludis chaperonin (MmCpn), sequence (Q6LX38 1-543): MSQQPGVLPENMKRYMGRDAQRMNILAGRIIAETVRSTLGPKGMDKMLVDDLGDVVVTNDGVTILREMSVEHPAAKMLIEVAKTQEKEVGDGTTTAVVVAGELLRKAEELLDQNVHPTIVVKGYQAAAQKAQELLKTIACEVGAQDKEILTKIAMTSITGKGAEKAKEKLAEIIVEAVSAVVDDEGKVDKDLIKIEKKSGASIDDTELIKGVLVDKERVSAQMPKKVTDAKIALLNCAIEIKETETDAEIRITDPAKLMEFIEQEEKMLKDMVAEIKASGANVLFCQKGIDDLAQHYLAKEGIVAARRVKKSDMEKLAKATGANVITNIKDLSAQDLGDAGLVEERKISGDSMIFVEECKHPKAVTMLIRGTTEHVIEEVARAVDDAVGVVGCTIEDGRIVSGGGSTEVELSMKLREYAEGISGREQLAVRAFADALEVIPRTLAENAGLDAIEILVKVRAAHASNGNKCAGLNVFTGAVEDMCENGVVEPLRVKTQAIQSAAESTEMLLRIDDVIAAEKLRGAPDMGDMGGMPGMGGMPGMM
Thyrotropin receptor (Homo sapiens), sequence (P16473 whole entry, looked up): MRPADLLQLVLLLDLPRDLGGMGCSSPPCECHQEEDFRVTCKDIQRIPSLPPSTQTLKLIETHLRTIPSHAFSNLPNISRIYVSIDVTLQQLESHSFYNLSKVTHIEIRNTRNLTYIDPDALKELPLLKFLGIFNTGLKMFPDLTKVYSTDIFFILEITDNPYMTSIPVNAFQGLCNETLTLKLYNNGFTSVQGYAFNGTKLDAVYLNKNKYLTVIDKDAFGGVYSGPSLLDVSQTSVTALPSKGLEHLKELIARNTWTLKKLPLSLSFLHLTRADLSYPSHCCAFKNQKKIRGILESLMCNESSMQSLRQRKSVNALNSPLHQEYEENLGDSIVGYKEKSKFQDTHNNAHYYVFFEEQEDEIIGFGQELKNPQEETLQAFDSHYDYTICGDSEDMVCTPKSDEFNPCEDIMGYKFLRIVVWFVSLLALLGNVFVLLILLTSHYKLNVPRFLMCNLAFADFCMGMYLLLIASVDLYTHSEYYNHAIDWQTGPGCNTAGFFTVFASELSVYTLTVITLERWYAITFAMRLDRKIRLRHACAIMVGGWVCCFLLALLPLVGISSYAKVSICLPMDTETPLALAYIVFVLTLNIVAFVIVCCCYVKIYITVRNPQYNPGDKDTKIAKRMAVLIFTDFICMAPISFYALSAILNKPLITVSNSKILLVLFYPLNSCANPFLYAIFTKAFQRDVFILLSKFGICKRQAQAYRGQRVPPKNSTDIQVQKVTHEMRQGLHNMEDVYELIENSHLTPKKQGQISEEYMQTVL
Transient receptor potential cation channel subfamily V member 1 (Homo sapiens), sequence (Q8NER1 whole entry, looked up): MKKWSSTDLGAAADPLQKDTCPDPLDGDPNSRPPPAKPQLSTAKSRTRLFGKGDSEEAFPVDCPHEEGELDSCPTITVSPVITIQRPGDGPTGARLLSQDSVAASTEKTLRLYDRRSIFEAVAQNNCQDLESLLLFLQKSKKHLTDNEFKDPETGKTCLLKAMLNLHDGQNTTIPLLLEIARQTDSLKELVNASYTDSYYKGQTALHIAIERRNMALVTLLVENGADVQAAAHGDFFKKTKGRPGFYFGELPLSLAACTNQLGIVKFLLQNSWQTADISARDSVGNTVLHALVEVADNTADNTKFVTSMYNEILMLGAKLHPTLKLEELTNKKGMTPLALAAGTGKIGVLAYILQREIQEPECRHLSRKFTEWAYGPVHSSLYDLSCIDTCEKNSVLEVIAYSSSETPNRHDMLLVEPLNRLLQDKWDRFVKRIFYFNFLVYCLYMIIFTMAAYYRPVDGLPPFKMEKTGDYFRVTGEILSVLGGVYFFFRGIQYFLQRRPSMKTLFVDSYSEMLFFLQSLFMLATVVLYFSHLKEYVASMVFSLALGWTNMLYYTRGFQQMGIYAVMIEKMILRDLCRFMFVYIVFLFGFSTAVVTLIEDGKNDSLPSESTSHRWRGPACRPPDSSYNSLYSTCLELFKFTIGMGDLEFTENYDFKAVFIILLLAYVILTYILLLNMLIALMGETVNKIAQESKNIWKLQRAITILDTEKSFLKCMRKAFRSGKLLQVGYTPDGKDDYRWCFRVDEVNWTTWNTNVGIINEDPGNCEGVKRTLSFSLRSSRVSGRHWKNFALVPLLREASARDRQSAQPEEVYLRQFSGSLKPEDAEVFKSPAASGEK
Chromobox protein homolog 1 (Homo sapiens), sequence (P83916 whole entry, looked up): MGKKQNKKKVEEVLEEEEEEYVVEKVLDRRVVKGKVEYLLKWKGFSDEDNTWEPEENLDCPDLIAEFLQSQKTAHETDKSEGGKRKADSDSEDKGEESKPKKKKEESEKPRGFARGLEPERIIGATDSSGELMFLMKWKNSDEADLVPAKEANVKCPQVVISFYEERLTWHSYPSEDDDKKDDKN

N[C@H](C(=O)O)c1cc(O)cc(O)c1
inactive: outcome [1] | Potency [2] | Potency [3] | Potency [4] | outcome [5] | Potency [6] | Potency [7] | Potency [8] | outcome [9] | outcome [10] | outcome [11] | Potency [12] | Potency [13] | Potency [14] | Potency [15] | activation [16] 0.0625%

Cn1ccnc1
inactive: outcome [1] | Potency [2] | Potency [3] | Potency [4] | outcome [5] | Potency [6] | Potency [7] | Potency [8] | outcome [9] | outcome [10] | outcome [11] | Potency [12] | Potency [13] | Potency [17] | Potency [14] | Potency [15] | activation [16] 1.38%

Cc1cccc(C)c1OCC(N)C(C)C (stereo not given)
inactive: outcome [1] | Potency [2] | Potency [3] | Potency [4] | outcome [5] | Potency [18] | Potency [7] | Potency [8] | outcome [9] | outcome [10] | outcome [11] | Potency [13] | Potency [17] | Potency [14] | Potency [15] | activation [16] 1.56%

O=C1OC(=O)C2C3CCC(O3)C12 (stereo not given)
inactive: outcome [1] | Potency [2] | Potency [3] | Potency [4] | outcome [5] | Potency [7] | Potency [8] | outcome [9] | outcome [10] | outcome [11] | Potency [12] | Potency [13] | activation [16] 0.938%

N=C(N)c1ccc(N)cc1
inactive: outcome [1] | Potency [2] | Potency [3] | outcome [5] | Potency [6] | Potency [18] | Potency [7] | Potency [8] | outcome [9] | outcome [10] | outcome [11] | Potency [13] | Potency [17] | Potency [14] | activation [16] -2.75%

O=c1oc(Cl)c(Cl)c2ccccc12
inactive: outcome [1] | Potency [2] | Potency [3] | Potency [4] | outcome [5] | Potency [18] | outcome [9] | outcome [10] | outcome [11] | Potency [12] | Potency [13] | Potency [17] | Potency [14] | activation [16] -4.69%

CCCN(CCc1ccccc1)C1CCc2c(O)cccc2C1 (stereo not given)
active: Potency [3] 3.29 µM | Potency [4] 3.29 µM
inactive: outcome [1] | Potency [2] | outcome [5] | Potency [18] | Potency [7] | Potency [8] | outcome [9] | outcome [11] | Potency [12] | Potency [13] | Potency [14] | Potency [15] | activation [16] 1.25%

CC1=C(C(=O)O)N2C(=O)[C@@H](NC(=O)C(N)C3=CCC=CC3)[C@H]2SC1 (stereo not given in full)
inactive: outcome [1] | Potency [2] | Potency [3] | Potency [4] | outcome [5] | Potency [6] | Potency [7] | outcome [9] | outcome [10] | outcome [11] | Potency [12] | Potency [17] | Potency [14] | Potency [15]

COc1cc(/C=C(\C#N)C(=O)c2ccc(O)c(O)c2)cc(I)c1O
inactive: outcome [1] | Potency [3] | Potency [4] | outcome [5] | outcome [9] | outcome [10] | outcome [11] | Potency [17] | Potency [14]
active: Potency [2] 6.01 µM | Potency [18] 0.844 µM | Potency [7] 8.91 µM and 8.44 µM | Potency [8] 10 µM | Potency [13] 3.66 µM | activation [16] 53.1%

CCC1(O)CC2CN(CCc3c([nH]c4ccccc34)[C@@](C(=O)OC)(c3cc4c(cc3OC)N(C)C3[C@]45CCN4CC=C[C@@](CC)([C@@H](OC(C)=O)[C@]3(O)C(=O)OC)[C@H]45)C2)C1 (stereo not given in full)
active: Potency [3] 0.522 µM | Potency [4] 0.586 µM
inactive: outcome [1] | Potency [2] | Potency [18] | Potency [7] | outcome [9] | outcome [10] | outcome [11] | Potency [12] | Potency [13] | Potency [17] | activation [16] -0.125%

Cn1c(=O)c2c(nc(/C=C/c3cccc(Cl)c3)n2C)n(C)c1=O
inactive: outcome [1] | Potency [2] | Potency [3] | Potency [4] | outcome [5] | Potency [6] | Potency [7] | outcome [9] | outcome [10] | outcome [11] | Potency [12] | Potency [17] | Potency [14] | Potency [15] | activation [16] -2.88%

COc1ccc2c(c1)c(CC(=O)O)c(C)n2Cc1ccc(Cl)cc1
inactive: outcome [1] | Potency [2] | outcome [5] | Potency [6] | Potency [18] | Potency [7] | outcome [9] | outcome [10] | outcome [11] | Potency [12] | Potency [17] | Potency [14] | Potency [15] | activation [16] -0.188%
active: Potency [3] 10.4 µM | Potency [8] 0.0067 µM

CC#CCOC(=O)c1c(C)nc2sc3c(c2c1N)CCC(O)C3 (stereo not given)
inactive: outcome [1] | Potency [2] | outcome [5] | Potency [6] | Potency [18] | Potency [7] | Potency [8] | outcome [9] | outcome [10] | outcome [11] | Potency [12] | Potency [13] | Potency [17] | Potency [14] | activation [16] 0.438%

CN(C)S(=O)(=O)c1ccc2c(c1)/C(=C/c1cc3c([nH]1)CCCC3)C(=O)N2
17.8 µM (active) and inactive: Potency [7]
inactive: outcome [1] | Potency [2] | outcome [5] | Potency [18] | outcome [9] | outcome [11] | Potency [17] | activation [16] 26.3%
active: Potency [3] 3.7 µM | Potency [12] 12.6 µM

C=C1C(=O)O[C@@H]2[C@H]3O[C@]3(C)CCC=C(C)CC[C@@H]12
active: Potency [6] 16.8 µM | Potency [15] 25.9 µM
inactive: outcome [1] | Potency [2] | outcome [5] | Potency [18] | Potency [7] | outcome [9] | outcome [10] | outcome [11] | Potency [12] | Potency [13] | Potency [17] | Potency [14] | activation [16] -0.125%
